# Measurements as given in PubChem BioAssay.
# Calls of active or inactive are those of the source.
# Assays:
# [1] = tested on: Plasmodium falciparum Sir2 (PF13_0152, Sir2A); test: Plasmodium falciparum Sir2A binding compounds – biochemical, small-molecule microarray, 635 nm fluorescence, primary screen (AID 1098); settings: fluorescence 635 nm, higher = more signal;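 also: score merges spot fluorescence intensity with its signal-to-noise ratio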
# [2] = probe aDKK1 binding to arrayed compounds – biochemical, biotinylated probe, 635/667 nm fluorescence, primary screen (AID 1099); settings: small-molecule microarray, higher = more signal;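 also: score merges 667nm spot fluorescence with signal to noise across triplicate slides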
# [3] = probe aCHRDL2 binding to arrayed compounds – biochemical, biotinylated probe, 635/667 nm fluorescence, primary screen (AID 1100); settings: small-molecule microarray, higher = more signal
# [4] = change in splice reporter luminescence, either direction, cell-based, HEK293, spliceosome inhibition project, primary screen (AID 1101); settings: HEK293 splicing luciferase reporter, 24 h, higher = more signal, called active from +8 up or from −8 down;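 also: HEK293 cells carrying a splicing-competent luciferase reporter gene; test concentration not given here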
# [5] = biological target: Fibroblast growth factor 10 (Homo sapiens) (UniProt O15520); test: compounds binding fibroblast growth factor 10 – biochemical, small-molecule microarray, 635 nm fluorescence, primary screen (AID 1102); settings: FGF10 binding, fluorescence 635 nm, higher = more signal
# [6] = tested on: glycogen synthase kinase-3 (GSK3A per assay name; protocol says GSK3B); test: compounds binding glycogen synthase kinase-3 – biochemical, small-molecule microarray, 635 nm fluorescence, GSK3A, primary screen (AID 1103); settings: fluorescence 635 nm, higher = more signal; also: the record names both GSK3A and GSK3B
# [7] = biological target: Epidermal growth factor receptor (Homo sapiens) (UniProt P00533); test: compounds binding epidermal growth factor receptor – biochemical, small-molecule microarray, 635 nm fluorescence, primary screen (AID 1104); settings: EGFR binding, higher = more signal;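 also: score merges 667 nm emission intensity with spot signal to noise over triplicate slides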
# [8] = biological target: Follistatin-related protein 3 (Homo sapiens) (UniProt O95633); test: compounds binding follistatin-related protein 3 – biochemical, small-molecule microarray, 635 nm fluorescence, primary screen (AID 1105); settings: FSTL3 binding, higher = more signal;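 also: score merges emission near 667 nm and signal to noise per printed spot across three slides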
# [9] = biological target: Dickkopf-related protein 1 (Homo sapiens) (UniProt O94907); test: small molecules binding DKK1 protein – biochemical, small-molecule microarray, 635 nm fluorescence scan, primary screen (AID 1106); settings: higher = more signal;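 also: score merges emission near 667 nm with signal to noise over three replicate slides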
# [10] = tested on: Inhibin beta A chain (activin A); test: small molecules binding activin A – biochemical, small-molecule microarray, 635 nm fluorescence scan, primary screen (AID 1107); settings: INHBA, higher = more signal;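 also: mouse activin A protein probed at 4.33 µg/mL on printed slides; score merges bound-protein fluorescence near 667 nm with spot signal-to-noise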
# [11] = tested on: Human papillomavirus type 1a protein E7 (residues 44-93); test: small molecules binding HPV E7 44-93 – biochemical, small-molecule microarray, residues 44-93, 635 nm fluorescence, primary screen (AID 1108); settings: fluorescence 635 nm, higher = more signal;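 also: E7 fragment applied at 1 µg/mL in TBST for 1 h at 4 C; score combines spot fluorescence with its signal to noise ratio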
# [12] = hepatitis C replication reporter changes, two-sided – Huh7 cells, luciferase reporter, HCV replication inhibitor project, primary screen (AID 1109); settings: Huh7 HCV replicon luciferase reporter, 48 h; higher = more signal;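 also: huh7 hepatoma cells harbouring a luciferase neomycin HCV replicon reporter; luciferase luminescence as measure of HCV replicon replication; test concentration not given here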
# [13] = biological target: Left-right determination factor 2 (Homo sapiens) (UniProt O00292); test: small molecules binding LEFTY2 protein – biochemical, small-molecule microarray, 635 nm fluorescence scan, primary screen (AID 1110); settings: higher = more signal
# [14] = biological target: Calmodulin-1 (Homo sapiens) (UniProt P0DP23); test: small molecules binding calmodulin-1 with EGTA – biochemical, small-molecule microarray, Cy5-labelled CALM1, profiling panel (AID 1111); settings: Cy5-CALM1 binding fluorescence, higher = more signal;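 also: labelled calmodulin applied in Tris saline Tween buffer holding calcium plus EGTA and DTT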
# [15] = biological target: Calmodulin-1 (Homo sapiens) (UniProt P0DP23); test: small molecules binding Ca-loaded calmodulin-1 – biochemical, small-molecule microarray, Cy5-labelled CALM1, plus calcium, artefact control for SMM control-protein annotation, profiling panel (AID 1112); settings: Cy5-CALM1 binding fluorescence, higher = more signal;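 also: score merges spot fluorescence with signal to noise from triplicate slides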
# [16] = probe aWnt5a binding to arrayed compounds – biochemical, biotinylated probe, 635/667 nm fluorescence, primary screen (AID 1113); settings: small-molecule microarray, higher = more signal;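 also: score merges 667 nm fluorescence intensity with signal-to-noise per printed feature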
# [17] = probe aShh binding to arrayed compounds – biochemical, biotinylated probe, 635/667 nm fluorescence, primary screen (AID 1114); settings: small-molecule microarray, higher = more signal;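 also: probe is biotin-labelled aShh protein from a stem cell growth factor screen; measures binding of labelled protein to compounds printed on the slide; score merges feature fluorescence at 667 nm with signal-to-noise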
# [18] = probe aNog binding to arrayed compounds – biochemical, biotinylated probe, 635/667 nm fluorescence, primary screen (AID 1115); settings: small-molecule microarray, higher = more signal;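 also: probe is biotinylated aNog protein used at 0.15 µg/mL for 1 h at 4 C; z-score combines 667 nm fluorescence of each spot with its signal to noise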
# [19] = biological target: Torsin-1A-interacting protein 1 (Homo sapiens) (UniProt Q5JTV8); test: compound microarray binding of lysate hLAP1 – cell lysate, small-molecule microarray, COS7 lysate, 635/667 nm fluorescence, primary screen (AID 1116); settings: 635 nm fluorescence, higher = more signal
# [20] = biological target: Alpha-bungarotoxin (Bungarus multicinctus) (UniProt P60615); test: compounds binding labelled alpha-BTX control protein – biochemical, small-molecule microarray, Alexa647 label, 635/667 nm fluorescence, artefact control for SMM control protein annotation, profiling panel (AID 1117); settings: alpha-BTX-A647 binding fluorescence, higher = more signal
# Chain of Alpha-bungarotoxin (Bungarus multicinctus) (P60615 whole entry, looked up): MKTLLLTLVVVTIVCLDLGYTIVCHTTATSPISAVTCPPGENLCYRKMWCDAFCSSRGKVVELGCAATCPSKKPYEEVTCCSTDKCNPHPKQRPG
# Chain of Dickkopf-related protein 1 (Homo sapiens) (O94907 whole entry, looked up): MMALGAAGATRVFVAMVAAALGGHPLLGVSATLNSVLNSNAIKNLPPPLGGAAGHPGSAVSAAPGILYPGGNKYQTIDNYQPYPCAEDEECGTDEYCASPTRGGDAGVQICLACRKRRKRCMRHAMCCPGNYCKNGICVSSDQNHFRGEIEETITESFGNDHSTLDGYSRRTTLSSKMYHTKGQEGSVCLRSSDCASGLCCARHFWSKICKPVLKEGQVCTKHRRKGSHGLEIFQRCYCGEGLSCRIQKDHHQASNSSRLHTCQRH
# Chain of Epidermal growth factor receptor (Homo sapiens) (P00533 whole entry, looked up): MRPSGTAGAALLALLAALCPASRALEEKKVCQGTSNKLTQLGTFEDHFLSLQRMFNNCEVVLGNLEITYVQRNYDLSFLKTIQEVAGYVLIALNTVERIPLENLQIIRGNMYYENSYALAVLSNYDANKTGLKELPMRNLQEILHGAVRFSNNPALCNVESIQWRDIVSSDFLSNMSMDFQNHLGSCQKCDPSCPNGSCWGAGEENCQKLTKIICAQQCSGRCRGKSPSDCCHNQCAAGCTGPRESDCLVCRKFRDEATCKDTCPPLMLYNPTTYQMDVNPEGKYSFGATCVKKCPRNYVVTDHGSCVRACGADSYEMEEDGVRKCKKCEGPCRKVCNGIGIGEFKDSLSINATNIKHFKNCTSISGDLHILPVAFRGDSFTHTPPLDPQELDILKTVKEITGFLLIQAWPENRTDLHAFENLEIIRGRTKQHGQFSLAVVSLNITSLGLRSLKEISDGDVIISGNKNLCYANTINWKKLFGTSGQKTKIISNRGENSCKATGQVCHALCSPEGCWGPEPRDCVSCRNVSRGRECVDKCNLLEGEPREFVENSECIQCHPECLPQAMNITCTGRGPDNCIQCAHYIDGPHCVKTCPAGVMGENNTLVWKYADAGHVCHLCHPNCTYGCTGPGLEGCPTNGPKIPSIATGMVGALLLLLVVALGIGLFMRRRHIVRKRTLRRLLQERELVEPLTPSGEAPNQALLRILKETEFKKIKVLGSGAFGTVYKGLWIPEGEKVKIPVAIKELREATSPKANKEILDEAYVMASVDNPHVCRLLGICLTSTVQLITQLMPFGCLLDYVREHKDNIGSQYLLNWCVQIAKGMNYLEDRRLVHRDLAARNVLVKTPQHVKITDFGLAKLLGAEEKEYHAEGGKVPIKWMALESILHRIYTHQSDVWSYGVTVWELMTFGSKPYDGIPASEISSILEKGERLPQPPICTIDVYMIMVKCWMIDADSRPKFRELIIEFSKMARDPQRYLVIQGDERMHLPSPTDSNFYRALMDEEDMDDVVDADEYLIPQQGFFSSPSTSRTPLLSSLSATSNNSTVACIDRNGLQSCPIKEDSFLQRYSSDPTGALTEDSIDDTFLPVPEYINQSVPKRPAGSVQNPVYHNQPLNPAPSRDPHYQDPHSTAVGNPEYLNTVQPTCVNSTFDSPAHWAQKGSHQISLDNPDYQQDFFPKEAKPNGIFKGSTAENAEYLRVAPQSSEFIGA
# Chain of Follistatin-related protein 3 (Homo sapiens) (O95633 whole entry, looked up): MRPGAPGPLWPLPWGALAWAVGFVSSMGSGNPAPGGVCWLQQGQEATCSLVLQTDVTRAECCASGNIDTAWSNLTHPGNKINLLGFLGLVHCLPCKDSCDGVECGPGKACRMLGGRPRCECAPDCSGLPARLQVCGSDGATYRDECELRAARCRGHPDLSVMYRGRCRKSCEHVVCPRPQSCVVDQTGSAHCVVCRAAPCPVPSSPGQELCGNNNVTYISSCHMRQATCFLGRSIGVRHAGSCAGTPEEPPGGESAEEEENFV
# Chain of Left-right determination factor 2 (Homo sapiens) (O00292 whole entry, looked up): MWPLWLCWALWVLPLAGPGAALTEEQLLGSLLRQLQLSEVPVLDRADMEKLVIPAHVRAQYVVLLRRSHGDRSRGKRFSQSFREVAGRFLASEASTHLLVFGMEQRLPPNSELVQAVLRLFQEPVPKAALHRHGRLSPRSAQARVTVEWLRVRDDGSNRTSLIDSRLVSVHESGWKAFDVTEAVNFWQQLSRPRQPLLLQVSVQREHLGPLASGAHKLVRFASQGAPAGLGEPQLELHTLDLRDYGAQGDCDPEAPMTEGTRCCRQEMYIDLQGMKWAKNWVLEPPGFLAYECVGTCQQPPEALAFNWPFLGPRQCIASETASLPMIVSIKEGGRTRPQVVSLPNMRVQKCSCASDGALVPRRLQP
# Chain of Torsin-1A-interacting protein 1 (Homo sapiens) (Q5JTV8 whole entry, looked up): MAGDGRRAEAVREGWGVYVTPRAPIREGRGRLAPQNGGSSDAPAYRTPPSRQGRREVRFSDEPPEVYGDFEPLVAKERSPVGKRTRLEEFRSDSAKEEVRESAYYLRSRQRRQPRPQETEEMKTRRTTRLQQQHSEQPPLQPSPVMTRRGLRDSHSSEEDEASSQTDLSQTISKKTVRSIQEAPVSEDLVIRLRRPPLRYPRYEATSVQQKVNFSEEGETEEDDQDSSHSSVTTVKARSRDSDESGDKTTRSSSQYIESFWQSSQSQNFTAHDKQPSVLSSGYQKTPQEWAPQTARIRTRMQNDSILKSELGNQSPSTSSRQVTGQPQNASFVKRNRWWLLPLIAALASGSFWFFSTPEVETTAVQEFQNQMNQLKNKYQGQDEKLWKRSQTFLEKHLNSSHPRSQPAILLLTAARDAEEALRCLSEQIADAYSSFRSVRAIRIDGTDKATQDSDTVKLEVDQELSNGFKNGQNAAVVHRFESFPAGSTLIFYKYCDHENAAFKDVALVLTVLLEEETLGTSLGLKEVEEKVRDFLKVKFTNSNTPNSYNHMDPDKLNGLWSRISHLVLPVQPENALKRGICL
# Chain of Fibroblast growth factor 10 (Homo sapiens) (O15520 whole entry, looked up): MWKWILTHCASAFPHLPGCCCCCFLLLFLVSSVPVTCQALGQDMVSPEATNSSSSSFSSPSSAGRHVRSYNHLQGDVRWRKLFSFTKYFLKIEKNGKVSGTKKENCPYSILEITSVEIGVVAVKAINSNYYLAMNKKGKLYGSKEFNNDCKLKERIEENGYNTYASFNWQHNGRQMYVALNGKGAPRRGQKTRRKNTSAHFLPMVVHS
Compound,composite z-score [1],composite z-score [2],composite z-score [3],z-score [4],composite z-score [5],composite z-score [6],composite z-score [7],composite z-score [8],composite z-score [9],composite z-score [10],composite z-score [11],z-score [12],composite z-score [13],composite z-score [14],composite z-score [15],composite z-score [16],composite z-score [17],composite z-score [18],composite z-score [19],composite z-score [20]
COc1ccc(C(=O)Nc2ccc(CN3C(=O)[C@@]4(O[C@@H](CCO)[C@H]([Si](C)(C)c5ccc(OC)cc5)[C@H]4C)c4ccccc43)cc2)cc1,1.32,0.381,0.47,-3.19 (inactive),0.793,1.1,0.65,1.45,1.04,1.39,0.908,-5.15,0.861,0.0404,-0.608,0.0367,-0.0146,0.0395,1.12,0.643
C=C(COC)/C(=C/C[C@@H](OC(C)=O)c1ccc(OCCO)cc1)c1cc(C(=O)OC)ccc1OC,1.22,0.455,-0.103,0.585 (inactive),1.54,0.794,0.265,1.27,0.43,0.884,1.35,-1.51,0.417,-0.107,-0.878,0.0618,0.23,-0.354,0.864,0.472
O=C(O)[C@@]1(CCS(=O)(=O)c2ccccc2)COC(c2ccc(OCCCO)cc2)=N1,0.6,0.458,1.05,0.733 (inactive),0.0185,-0.62,-0.939,-0.928,-1.17,1.19,0.182,-0.615,-0.691,-0.0602,0.24,-0.129,0.0062,-0.463,2.98,0.451
O=C(NCc1ccccc1)[C@@]1(CCS(=O)(=O)c2ccccc2)N=C(c2ccc(OCCCO)cc2)O[C@H]1c1ccccc1,0.691,0.717,1.03,0.0308 (inactive),1.28,1.12,-0.304,0.866,-0.393,0.525,1.44,-2.25,-0.125,1.43,0.112,0.111,0.0055,-0.0597,1.32,2.03
COCCOC(=O)N1C(=O)[C@@]2(c3cc(C#CCCO)ccc31)[C@H](C(=O)Nc1nc3ccccc3s1)[C@H]1C(=O)O[C@H](c3ccccc3)[C@H](c3ccccc3)N1[C@@H]2c1ccc(OCCO)cc1,1.27,0.385,-0.284,-0.021 (inactive),1.11,0.687,0.432,1.2,0.31,0.0763,1.32,-1.81,0.774,1.08,-0.263,0.115,0.0898,-0.22,1.14,0.772
CCOC(=O)C[C@H]1[C@H](OC(=O)Cc2ccc3c(c2)OCO3)[C@@H](NC(=O)c2ccc3ccccc3c2)c2cc(OCCCO)ccc2N1C(=O)c1ccccc1,0.622,-0.0805,-0.205,-0.547 (inactive),0.47,0.213,0.188,0.433,0.295,0.405,0.967,-1.57,0.348,0.119,-0.447,-0.147,-0.2,-0.417,0.656,0.943
C=CCNC(=O)[C@@H]1[C@H]2C(=O)O[C@H](c3ccccc3)[C@H](c3ccccc3)N2[C@H](c2ccc(OCCO)cc2)[C@@]12C(=O)Nc1ccc(C#CCCO)cc12,1.7,-0.0674,0.456,-1.09 (inactive),1.22,1.27,0.652,1.42,1.12,1.26,1.32,-1.36,1.28,1.44,-0.0758,0.452,2.63,2.4,2.12,1.68
CCCCN1CC=CC23O[C@@H]4C=CCOC(=O)[C@@H]4[C@H]2C(=O)N(CCCCCO)[C@@H]3C1=O (stereo not given in full),1.15,-0.159,0.641,-0.248 (inactive),-0.828,-0.656,-0.945,-1.39,-1.03,-0.0355,-0.524,0.536,-1.53,-0.615,-0.363,-0.124,0.627,0.151,1.95,-1.47
CC(C)N1C(=O)[C@@]2(Cc3ccccc31)c1ccccc1C(=O)N(C1CCCCC1)[C@H]2c1ccc(CO)cc1,1.15,-0.307,-0.194,0.0789 (inactive),0.206,0.856,0.507,1.17,0.788,0.899,0.683,-1.26,0.0232,-0.435,-0.56,-0.063,-0.195,-0.399,0.103,0.284
COCCOC(=O)N1C(=O)[C@@]2(c3cc(C#CC4=CCCCC4)ccc31)[C@H](C(=O)Nc1nc3ccccc3s1)[C@H]1C(=O)O[C@H](c3ccccc3)[C@H](c3ccccc3)N1[C@@H]2c1ccc(OCCO)cc1,0.687,-0.0057,0.235,0.000305 (inactive),0.945,1.21,0.36,0.908,0.495,0.91,1.05,-1.09,0.269,0.792,-0.171,-0.0685,-0.196,-0.337,0.47,0.387
O=C(c1ccccc1)N1Cc2ccccc2[C@@H]2OC(c3ccc(OCCCO)cc3)=N[C@]2(Cc2ccccc2)C1=O,1.35,0.114,0.431,-0.0808 (inactive),1.24,1.33,0.444,1.03,0.0731,0.3,1.29,-1.58,0.243,0.978,-0.0808,0.0825,-0.305,-0.364,0.215,1.19
